# Hits are enriched below; roughly 4.6% of the tested compounds scored in any of these assays.
# V-ATPase pHluor: alters yeast V-ATPase proton transport | S. cerevisiae, pHLuorin cytosolic pH fluorescence | response, % at 10 µM | 0.37% of 350,000 active | AID 504577; in the data active means response mostly above about 7.3%, no sharp cut-off; inactive means mostly below about 5.4%; further: actives read high
# SKKanGAS inh: inhibitors of SKKanGAS S. pyogenes growth in kanamycin (SK-promoter or general growth effect); AID 1662; 1.3% of 300,000 active; BacTiter-Glo, 6 h; inhibition, % at 7.5 µM;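 active means mean replicate score, as percent of positive control median, at least 50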;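 further: strain carries kanamycin resistance gene driven by streptokinase promoter and grows in 40 µg/ml kanamycin; loss of luminescence reflects streptokinase promoter inhibition or plain growth inhibition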
# PfHsp90 yeast 2: growth inhibition of yeast expressing Plasmodium Hsp90; S. cerevisiae expressing PfHsp90, BacTiter-Glo ATP, 48 h; yeast lacking PDR1 and PDR3 efflux regulators; inhibition, % at 9.4 µM; 0.32% of 310,000 active; AID 504621;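 active means every replicate shows inhibition above about 80%, whatever the replicate mean, limit read from the data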
# tim23-1 inh: inhibits growth of tim23-1 mutant yeast; S. cerevisiae tim23-1 growth, BacTiter-Glo luminescence, 24 h; inhibition, % at 20 µM; 1.3% of 330,000 active; AID 463212;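 active means growth inhibition of the mutant yeast at or above 50%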;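 further: temperature-sensitive mutant grown at 25 °C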
# TIM10 inh: growth inhibitors of TIM10 yeast strain; S. cerevisiae TIM10 strain growth, BacTiter-Glo luminescence, 24 h; inhibition, % at 10 µM; 1.4% of 330,000 active; AID 463195;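 active means inhibition of 40% or more at the single tested concentration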;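 further: wild-type TIM10 isogenic control strain grown at permissive 25 °C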
# tim10-1 inh: growth inhibitors of tim10-1 mutant yeast | S. cerevisiae tim10-1 ts strain growth, BacTiter-Glo, 24 h | inhibition, % at 20 µM | 2.2% of 330,000 active;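 active means inhibition of at least 40%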;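 further: mutant grown at 25 °C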
# tim10-1 conf: tim10-1 yeast growth inhibition, confirmed | AID 463213 | inhibition, % at 20 µM | S. cerevisiae tim10-1 ts strain growth, BacTiter-Glo, 24 h | 56% of 7,400 active | shares compounds with tim10-1 inh;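 active means inhibition of yeast growth at or above a set limit in either of two repeat tests at 20 µM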;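 further: tim10-1 mutant grown at permissive 25 °C to find synthetic lethal compounds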
# A number is an active result; n = inactive; x = no result given.
SMILES,V-ATPase pHluor,SKKanGAS inh,PfHsp90 yeast 2,tim23-1 inh,TIM10 inh,tim10-1 inh,tim10-1 conf
COc1ccccc1N1CCN(CC(=O)Nc2nc(C)c(C(=O)N(C)C)s2)CC1,n,n,n,n,n,n,x
COc1ccc(Nc2ncnc3scc(-c4ccc(OC)cc4)c23)cc1,n,50,n,n,n,49,36
CNc1ccc(Br)cc(C(=O)/C=C/c2cccc(OC)c2OC)c1=O,n,n,n,n,n,42,34
COc1ccccc1N/C(=N/S(=O)(=O)c1ccc(Cl)cc1)c1ccccc1,n,n,n,n,n,41,n
CCCCc1ccccc1NC(=S)NC1CCCC1,n,n,n,n,n,43,n
CCc1nc(C)cn1S(=O)(=O)c1cc(Br)c(C)cc1OC,n,n,n,n,n,44,n
COc1ccc(-c2cc(C(=O)OCc3ccccn3)c3ccccc3n2)cc1,n,n,n,n,n,42,n
Cc1ccccc1NS(=O)(=O)c1c(C(=O)N2CCCCCC2)c(C)n(C)c1C,n,n,n,n,n,n,x
COc1cc2sc3cc(NCC[C@@H]4CCCN4C)ccc3c(=O)c2cc1OC,n,x,n,n,n,n,x
CCc1nc2ccc(C(=O)N(C)CC(=O)Nc3ccc(F)c(F)c3F)cc2nc1CC,n,x,n,n,n,n,x
Cc1cccn2c(=O)c3cc(C(=O)NC4CCCC4)c(=N)n(Cc4ccc(F)cc4)c3nc12,n,n,n,n,n,43,n
Cc1nc2ccccc2c2oc(C(=O)N3CCC(C)CC3)cc12,n,n,n,n,n,46,n
COc1ccccc1C/C(N)=N/OC(=O)c1ccco1,n,n,n,n,n,50.0,37.9
CCCCc1c(C)nc2ccccc2c1SCCC(=O)O,n,n,n,n,n,n,x
CC(C)(C)[C@@H]1C=C(C(=O)N2CCOCC2)O[C@H](OCc2ccc(CO)cc2)C1,n,n,n,n,n,n,x
COCCNC(=S)N(C)[C@H]1C[C@H]2c3cc(-c4ccccc4)ccc3CCN2C(=O)[C@H]1[C@H](C)O,n,x,x,x,x,x,x
Cc1c(C(=O)O)sc2[nH]c(=O)n(Cc3ccccc3)c(=O)c12,n,n,n,n,n,n,x
C=CCN1C=C(C(C)=O)C(=O)CC1,n,x,n,x,x,x,x
O=C(NCCCN1CCCC1=O)C1CCC(CNS(=O)(=O)c2ccc(Cl)cc2)CC1 (stereo not drawn),n,n,n,n,n,n,x
Cc1cc(Nc2nc3ccccc3nc2Cl)n(-c2ccccc2)n1,n,n,n,n,n,n,n
CCCCCC(=O)NNC(=S)NC(=O)c1ccccc1[N+](=O)[O-],n,n,x,n,n,43,n
CC1CCN(S(=O)(=O)c2cc(C(=O)N3CCN(c4ccccc4)CC3)ccc2Br)CC1,n,x,x,x,x,x,x
Cc1cc(=O)n(-c2ccc3ccccc3n2)[nH]1,n,n,n,n,n,54,n
Cc1nc(-c2ccccc2)cc(-c2ccccc2)n1,n,n,n,n,n,n,x
COc1ccc(/C=C/c2ccccc2)cc1[C@H]1[C@H]2C=CC[C@@H](C)[C@@H]2C(=O)N1Cc1ccccc1,n,n,n,n,n,n,x
SMILES,V-ATPase pHluor,SKKanGAS inh,PfHsp90 yeast 2,tim23-1 inh,TIM10 inh,tim10-1 inh,tim10-1 conf
Cc1onc(-c2ccccc2)c1C(=O)Nc1nnc(-c2ccncc2)s1,n,n,x,n,n,44,39
O=C1N=C(N2C=CC(=C3C=CNC=C3)C=C2)/C(=C/N=NC(=O)c2ccccc2)S1,n,n,n,n,n,n,x
COc1ccc(OC)c(C2(O)CSC(=Nc3cccnc3)N2Cc2ccco2)c1 (stereo not drawn),n,n,n,n,n,n,x
CN(C)CCCN(C(=O)c1ccc(S(=O)(=O)N2CCc3ccccc32)cc1)c1nc2ccc(Cl)cc2s1,n,n,n,n,n,43,34
N#C/C(=C\c1ccc(OCc2ccc(C(=O)O)cc2)cc1)C(=O)NCc1ccccc1,n,n,n,n,n,n,x
COCCNC(=O)c1cn(C)c2ccc(S(=O)(=O)N3CCCCC3)cc2c1=O,n,n,n,n,n,n,x
CCc1ccc(-c2ccc3nnc(SC)n3n2)cc1,n,n,n,n,n,56,n
COc1ccccc1C(=O)NC(=O)Nc1c(C)cc(C)cc1C,n,n,n,n,n,42,40
CC(OC(=O)CCc1c[nH]c2ccccc12)C(=O)c1ccccc1 (stereo not drawn),n,n,n,n,n,n,x
O=C(c1ccc(Cl)c([N+](=O)[O-])c1)N1CCN(c2ccccn2)CC1,n,n,n,n,n,n,x
Cc1cc(NC(=O)c2ccc3c(c2)C(=O)N(CC(C)C)C3=O)no1,n,n,n,n,n,n,x
O=C(OCCCOC(=O)c1ccccc1O)c1ccccc1O,x,n,x,n,n,n,x
COc1ccccc1C(=O)Nc1ccnn1C1CCN(C2CCCCC2)CC1,n,x,x,x,x,x,x
COc1ccc(/C=N/NC(=O)CC(=O)NCc2cccnc2)cc1[N+](=O)[O-],n,n,n,n,n,n,x
CCN(C(=O)c1cc2c(C)nc3ccccc3c2o1)c1cc(Cl)ccc1OC,n,n,n,n,n,n,x
COc1cccc(CNCc2cc(OC)cc(OC)c2)c1,n,n,n,n,n,n,x
CCN(C[C@H]1N[C@@](C)(C(=O)OC)[C@H]2C(=O)N(C)C(=O)[C@@H]12)C(=O)COc1ccccc1,n,x,n,n,n,n,x
C/C(=N\O)c1cc(Cl)cc(Cl)c1O,n,n,n,n,n,48,43
COc1ccc(-c2cc3nc4c(c(N5CCC6(CC5)OCCO6)n3n2)CCC4)cc1,n,n,n,n,n,47,33
CSC1=NC(C)(C)C=C(/C=C/c2ccc(Cl)cc2)N1,n,n,n,n,n,43,n
Cn1ncc2c(Nc3cccc(Cl)c3)nc(Nc3cccc(Cl)c3)nc21,n,100.0,107.6,n,n,54.0,45.3
CC(=O)c1ccc(NC(=O)C2CCN(S(=O)(=O)c3cccc4cccnc34)CC2)cc1,n,n,n,n,n,41.5,n
Cc1ccc(C)c(NC(=O)CSc2nc(=O)n(CCN3CCOCC3)c3c2CCCC3)c1,n,n,n,n,n,n,x
OCCNCc1c(OCc2ccc(Cl)cc2)ccc2ccccc12,n,n,n,n,n,n,x
O=C(/C=C/c1cccc(Br)c1)N1CCN(c2ccccn2)CC1,n,n,n,n,n,42,n
O=C1NN(c2ccccc2)C(=O)/C1=C/c1ccc(-c2ccc(C(=O)O)cc2)o1,n,n,n,n,n,n,x
COc1ccc(/C(N)=N/OC(=O)CC2CCCCC2)cc1OC,n,n,n,n,n,51,61
CC(C)(C)N(Cc1ccc2c(c1)OCO2)C(=O)/C=C\S(=O)c1ccccc1 (stereo not drawn),n,x,n,x,x,x,x
